# Measured values taken from the supplement of paper PMC8728848.
# This is one part of a sample in which the strongest signals are shown more often than they occur.
# B1: FGF1 (Homo sapiens), P05230 (protein)
# chain: MAEGEITTFTALTEKFNLPPGNYKKPKLLYSNGGHFLRILPDGTVDGTRDRSDQHIQLQLSAESVGEVYIKSTETGQYLAMTDGLLYGSQTPNEECLFLERLEENHYNTYISKHAEKNWFVGLKKNGSCKRGPRTHYGQAILFLPLPASSED
# Legend:
# Assay in all cases: glycan array binding signal (z-score within array); higher = stronger binding
# Conditions in all cases: glycan notation: IUPAC condensed, linker removed
# [1] = biological target: Fuc(a1-2)Gal(b1-3)GlcNAc(b1-2)Man(a1-3)[Fuc(a1-2)Gal(b1-3)GlcNAc(b1-2)Man(a1-6)]Man(b1-4)GlcNAc(b1-4)[Fuc(a1-6)]GlcNAc
# Method in brief: (§1)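 From the Consortium for Functional Glycomics database, 3228 arrays were curated, keeping only those whose protein sequence was available. Binding is given as a within-array Z-score averaged across arrays sharing a protein sequence and across linkers. Negative Z-scores can be read as non-binding.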
# [2] = biological target: Fuc(a1-2)Gal(b1-3)[Fuc(a1-4)]GlcNAc(b1-2)Man(a1-3)[Fuc(a1-2)Gal(b1-3)[Fuc(a1-4)]GlcNAc(b1-2)Man(a1-3)]Man(b1-4)GlcNAc(b1-4)GlcNAc
# Method in brief: as §1
# Fuc(a1-2)Gal(b1-4)Glc = biological target: Fuc(a1-2)Gal(b1-4)Glc
# Method in brief: as §1
# [3] = biological target: Fuc(a1-2)Gal(b1-4)GlcNAc(b1-3)GalNAc
# Method in brief: as §1
# Fuc(a1-2)Gal6S(b1-4)Glc = biological target: Fuc(a1-2)Gal6S(b1-4)Glc
# Method in brief: as §1
# [4] = biological target: Fuc(a1-2)Gal6S(b1-4)Glc6S
# Method in brief: as §1
# [5] = biological target: Fuc(a1-2)[GalNAc(a1-3)]Gal(b1-4)GlcNAc(b1-3)GalNAc
# Method in brief: as §1
# [6] = biological target: Fuc(a1-3)[Gal(b1-4)]GlcNAc(b1-6)GalNAc
# Method in brief: as §1
# [7] = biological target: Fuc(a1-3)[Gal3S(b1-4)]GlcNAc6S
# Method in brief: as §1
# [8] = biological target: Gal(a1-3)Gal(b1-3)GlcNAc(b1-3)GalNAc
# Method in brief: as §1
# [9] = biological target: Gal(a1-3)Gal(b1-3)[Fuc(a1-4)]GlcNAc(b1-2)Man(a1-3)[Gal(a1-3)Gal(b1-3)[Fuc(a1-4)]GlcNAc(b1-2)Man(a1-6)]Man(b1-4)GlcNAc(b1-4)GlcNAc
# Method in brief: as §1
# [10] = biological target: Gal(a1-3)Gal(b1-4)GlcNAc(b1-3)GalNAc
# Method in brief: as §1
# Gal(a1-4)Gal(b1-4)GlcNAc = biological target: Gal(a1-4)Gal(b1-4)GlcNAc
# Method in brief: as §1
# [11] = biological target: Gal(a1-4)Gal(b1-4)GlcNAc(b1-3)Gal(b1-4)Glc
# Method in brief: as §1
# [12] = biological target: Gal(b1-3)[Fuc(a1-4)]GlcNAc(b1-2)Man
# Method in brief: as §1
# [13] = biological target: Gal(b1-3)[Fuc(a1-4)]GlcNAc(b1-2)Man(a1-3)[Gal(b1-3)[Fuc(a1-4)]GlcNAc(b1-2)Man(a1-6)]Man(b1-4)GlcNAc(b1-4)[Fuc(a1-6)]GlcNAc
# Method in brief: as §1
# [14] = biological target: Gal(b1-4)GalNAc(a1-3)[Fuc(a1-2)]Gal(b1-4)GlcNAc
# Method in brief: as §1
# Gal(b1-4)GlcNAc = biological target: Gal(b1-4)GlcNAc
# Method in brief: as §1
# [15] = biological target: Gal(b1-4)GlcNAc(a1-6)Gal(b1-4)GlcNAc
# Method in brief: as §1
# [16] = biological target: Gal(b1-4)GlcNAc(b1-3)Gal(b1-4)GlcNAc(b1-3)Gal(b1-4)GlcNAc(b1-2)Man(a1-3)[Gal(b1-4)GlcNAc(b1-3)Gal(b1-4)GlcNAc(b1-3)Gal(b1-4)GlcNAc(b1-2)Man(a1-6)]Man(b1-4)GlcNAc(b1-4)[Fuc(a1-6)]GlcNAc
# Method in brief: as §1
# [17] = biological target: Gal(b1-4)GlcNAc(b1-3)Gal(b1-4)GlcNAc(b1-3)Gal(b1-4)GlcNAc(b1-3)Gal(b1-4)GlcNAc(b1-2)Man(a1-3)[Gal(b1-4)GlcNAc(b1-3)Gal(b1-4)GlcNAc(b1-3)Gal(b1-4)GlcNAc(b1-3)Gal(b1-4)GlcNAc(b1-2)Man(a1-6)]Man(b1-4)GlcNAc(b1-4)[Fuc(a1-6)]GlcNAc
# Method in brief: as §1
# [18] = biological target: Gal(b1-4)GlcNAc(b1-3)Gal(b1-4)GlcNAc(b1-3)[Gal(b1-4)GlcNAc(b1-3)Gal(b1-4)GlcNAc(b1-6)]GalNAc
# Method in brief: as §1
# [19] = biological target: Gal3S(b1-3)[Fuc(a1-4)]GlcNAc
# Method in brief: as §1
# Gal3S(b1-4)Glc = biological target: Gal3S(b1-4)Glc
# Method in brief: as §1
# Gal3S6S(b1-4)GlcNAc6S = biological target: Gal3S6S(b1-4)GlcNAc6S
# Method in brief: as §1
# [20] = biological target: GalNAc(b1-4)GlcNAc(b1-2)Man(a1-3)[GalNAc(b1-4)GlcNAc(b1-2)Man(a1-6)]Man(b1-4)GlcNAc(b1-4)GlcNAc
# Method in brief: as §1
# GalNAc(b1-4)GlcNAc6S = biological target: GalNAc(b1-4)GlcNAc6S
# Method in brief: as §1
# [21] = biological target: GlcNAc(a1-4)Gal(b1-4)GalNAc
# Method in brief: as §1
# [22] = biological target: GlcNAc(a1-4)Gal(b1-4)GlcNAc(b1-3)Gal(b1-4)[Fuc(a1-3)]GlcNAc(b1-3)Gal(b1-4)[Fuc(a1-3)]GlcNAc
# Method in brief: as §1
# [23] = biological target: GlcNAc(b1-2)[GlcNAc(b1-4)]Man(a1-3)[GlcNAc(b1-4)][GlcNAc(b1-2)[GlcNAc(b1-6)]Man(a1-6)]Man(b1-4)GlcNAc(b1-4)GlcNAc
# Method in brief: as §1
# [24] = biological target: GlcNAc(b1-2)[GlcNAc(b1-6)]Man(a1-6)[GlcNAc(b1-4)][GlcNAc(b1-2)Man(a1-3)]Man(b1-4)GlcNAc(b1-4)GlcNAc
# Method in brief: as §1
# GlcNAc(b1-3)Fuc = biological target: GlcNAc(b1-3)Fuc
# Method in brief: as §1
# GlcNAc(b1-3)Gal = biological target: GlcNAc(b1-3)Gal
# Method in brief: as §1
# [25] = biological target: GlcNAc(b1-3)Gal(b1-4)GlcNAc(b1-3)Gal(b1-4)GlcNAc(b1-2)Man(a1-3)[GlcNAc(b1-3)Gal(b1-4)GlcNAc(b1-3)Gal(b1-4)GlcNAc(b1-2)Man(a1-6)]Man(b1-4)GlcNAc(b1-4)[Fuc(a1-6)]GlcNAc
# Method in brief: as §1
# [26] = biological target: GlcNAc(b1-3)Gal(b1-4)GlcNAc(b1-3)Gal(b1-4)GlcNAc(b1-3)Gal(b1-4)GlcNAc(b1-2)Man(a1-3)[GlcNAc(b1-3)Gal(b1-4)GlcNAc(b1-3)Gal(b1-4)GlcNAc(b1-3)Gal(b1-4)GlcNAc(b1-2)Man(a1-6)]Man(b1-4)GlcNAc(b1-4)[Fuc(a1-6)]GlcNAc
# Method in brief: as §1
# Kdn(a2-3)Gal(b1-4)Glc = biological target: Kdn(a2-3)Gal(b1-4)Glc
# Method in brief: as §1
# [27] = biological target: Man(a1-2)Man(a1-3)[Man(a1-2)Man(a1-6)]Man
# Method in brief: as §1
# [28] = biological target: Neu5Ac(a2-3)Gal(b1-3)GlcNAc(b1-2)Man(a1-3)[Neu5Ac(a2-3)Gal(b1-3)GlcNAc(b1-2)Man(a1-6)]Man(b1-4)GlcNAc(b1-4)GlcNAc
# Method in brief: as §1
# [29] = biological target: Neu5Ac(a2-3)Gal(b1-3)GlcNAc(b1-3)Gal(b1-3)GlcNAc
# Method in brief: as §1
# [30] = biological target: Neu5Ac(a2-3)Gal(b1-3)GlcNAc(b1-3)GalNAc
# Method in brief: as §1
# [31] = biological target: Neu5Ac(a2-3)Gal(b1-4)GlcNAc(b1-2)Man
# Method in brief: as §1
# [32] = biological target: Neu5Ac(a2-3)Gal(b1-4)GlcNAc(b1-3)Gal(b1-3)GlcNAc
# Method in brief: as §1
# [33] = biological target: Neu5Ac(a2-3)Gal(b1-4)[Fuc(a1-3)]GlcNAc(b1-6)[Gal(b1-3)]GalNAc
# Method in brief: as §1
# [34] = biological target: Neu5Ac(a2-3)Gal(b1-4)[Fuc(a1-3)]GlcNAc(b1-6)[Neu5Ac(a2-3)Gal(b1-3)]GalNAc
# Method in brief: as §1
# [35] = biological target: Neu5Ac(a2-3)[GalNAc(b1-4)]Gal(b1-4)GlcNAc(b1-3)GalNAc
# Method in brief: as §1
# Neu5Ac(a2-6)Gal(b1-4)Glc = biological target: Neu5Ac(a2-6)Gal(b1-4)Glc
# Method in brief: as §1
# [36] = biological target: Neu5Ac(a2-6)Gal(b1-4)GlcNAc(b1-6)GalNAc
# Method in brief: as §1
# [37] = biological target: Neu5Ac9Ac(a2-3)Gal(b1-3)GlcNAc
# Method in brief: as §1
# [38] = biological target: Neu5Ac9Ac(a2-3)Gal(b1-4)GlcNAc
# Method in brief: as §1
# [39] = biological target: Neu5Gc(a2-8)Neu5Gc(a2-6)Gal(b1-4)GlcNAc
# Method in brief: as §1
binder,measurement,setting,value
B1,glycan array binding signal (z-score),[1],0.366
same,glycan array binding signal (z-score),[2],2.84
same,glycan array binding signal (z-score),Fuc(a1-2)Gal(b1-4)Glc,-0.358
same,glycan array binding signal (z-score),[3],1.33
same,glycan array binding signal (z-score),Fuc(a1-2)Gal6S(b1-4)Glc,0.397
same,glycan array binding signal (z-score),[4],0.797
same,glycan array binding signal (z-score),[5],-0.242
same,glycan array binding signal (z-score),[6],1.04
same,glycan array binding signal (z-score),[7],1.09
same,glycan array binding signal (z-score),[8],0.646
same,glycan array binding signal (z-score),[9],3.56
same,glycan array binding signal (z-score),[10],-0.582
same,glycan array binding signal (z-score),Gal(a1-4)Gal(b1-4)GlcNAc,0.333
same,glycan array binding signal (z-score),[11],0.423
same,glycan array binding signal (z-score),[12],3.59
same,glycan array binding signal (z-score),[13],3.02
same,glycan array binding signal (z-score),[14],-0.949
same,glycan array binding signal (z-score),Gal(b1-4)GlcNAc,-0.031
same,glycan array binding signal (z-score),[15],-0.827
same,glycan array binding signal (z-score),[16],2.98
same,glycan array binding signal (z-score),[17],1.05
same,glycan array binding signal (z-score),[18],1.64
same,glycan array binding signal (z-score),[19],3.14
same,glycan array binding signal (z-score),Gal3S(b1-4)Glc,-0.046
same,glycan array binding signal (z-score),Gal3S6S(b1-4)GlcNAc6S,1.04
same,glycan array binding signal (z-score),[20],6.98
same,glycan array binding signal (z-score),GalNAc(b1-4)GlcNAc6S,-0.848
same,glycan array binding signal (z-score),[21],0.705
same,glycan array binding signal (z-score),[22],1.24
same,glycan array binding signal (z-score),[23],-0.751
same,glycan array binding signal (z-score),[24],-0.832
same,glycan array binding signal (z-score),GlcNAc(b1-3)Fuc,0.25
same,glycan array binding signal (z-score),GlcNAc(b1-3)Gal,-0.782
same,glycan array binding signal (z-score),[25],-0.417
same,glycan array binding signal (z-score),[26],1.12
same,glycan array binding signal (z-score),Kdn(a2-3)Gal(b1-4)Glc,3.53
same,glycan array binding signal (z-score),[27],-0.916
same,glycan array binding signal (z-score),[28],4.88
same,glycan array binding signal (z-score),[29],-0.881
same,glycan array binding signal (z-score),[30],-0.187
same,glycan array binding signal (z-score),[31],5.56
same,glycan array binding signal (z-score),[32],-0.884
same,glycan array binding signal (z-score),[33],0.146
same,glycan array binding signal (z-score),[34],0.465
same,glycan array binding signal (z-score),[35],-0.27
same,glycan array binding signal (z-score),Neu5Ac(a2-6)Gal(b1-4)Glc,0.536
same,glycan array binding signal (z-score),[36],4.24
same,glycan array binding signal (z-score),[37],1.47
same,glycan array binding signal (z-score),[38],-0.689
same,glycan array binding signal (z-score),[39],-0.059
